The values below come from PMC4336329 (PLoS ONE, 2015).

Structures are written as SMILES. Screen size: about 310,000 compounds; about 14,000 (4.5%) showed an effect of 50% or more. Effects have a minus sign here. The sample holds strong results, similar compounds and a random draw of the others, so the mix is not that of the screen.
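Further: peak tail current of the secondary pulse compared with the same well before compound.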

For this experiment, the target named is human ether-à-go-go-related gene (hERG) potassium channel (human, UniProt Q12809). The experiment is described as follows: primary screen, population patch clamp on CHO cells stably expressing hERG; higher = less effect of the substance.
Sequence of human ether-à-go-go-related gene (hERG) potassium channel (Q12809 whole entry, looked up): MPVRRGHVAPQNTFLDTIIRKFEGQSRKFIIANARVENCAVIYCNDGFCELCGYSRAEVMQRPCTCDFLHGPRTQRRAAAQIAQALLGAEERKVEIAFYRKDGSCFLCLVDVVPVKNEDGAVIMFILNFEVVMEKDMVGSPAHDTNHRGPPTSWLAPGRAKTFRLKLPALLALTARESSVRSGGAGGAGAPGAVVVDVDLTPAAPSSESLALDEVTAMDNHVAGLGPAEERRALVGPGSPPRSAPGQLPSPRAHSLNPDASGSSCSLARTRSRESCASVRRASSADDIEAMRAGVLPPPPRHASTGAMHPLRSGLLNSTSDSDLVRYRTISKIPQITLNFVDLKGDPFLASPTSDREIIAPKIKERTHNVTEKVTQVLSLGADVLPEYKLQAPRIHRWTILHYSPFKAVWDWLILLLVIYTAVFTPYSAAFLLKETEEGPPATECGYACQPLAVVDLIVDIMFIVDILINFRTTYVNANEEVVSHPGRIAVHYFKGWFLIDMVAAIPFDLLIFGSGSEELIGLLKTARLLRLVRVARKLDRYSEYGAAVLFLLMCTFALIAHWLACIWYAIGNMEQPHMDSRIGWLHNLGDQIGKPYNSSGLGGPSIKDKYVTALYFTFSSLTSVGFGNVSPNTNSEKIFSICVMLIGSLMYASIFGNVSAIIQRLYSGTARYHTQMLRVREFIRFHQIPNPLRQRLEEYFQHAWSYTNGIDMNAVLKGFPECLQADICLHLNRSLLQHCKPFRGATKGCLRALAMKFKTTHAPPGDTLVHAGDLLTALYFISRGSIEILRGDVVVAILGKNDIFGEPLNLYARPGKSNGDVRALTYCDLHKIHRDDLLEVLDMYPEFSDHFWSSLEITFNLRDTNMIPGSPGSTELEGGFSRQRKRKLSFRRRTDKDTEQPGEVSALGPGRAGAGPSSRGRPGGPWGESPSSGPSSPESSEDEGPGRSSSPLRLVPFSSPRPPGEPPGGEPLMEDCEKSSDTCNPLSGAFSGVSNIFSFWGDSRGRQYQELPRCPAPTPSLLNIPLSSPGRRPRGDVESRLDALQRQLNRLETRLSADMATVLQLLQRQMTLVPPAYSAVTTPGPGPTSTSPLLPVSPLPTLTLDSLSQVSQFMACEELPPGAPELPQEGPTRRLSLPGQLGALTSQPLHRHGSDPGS
In the case of `Cc1ccc(NC(=O)Cn2nnc(-c3ccc4c(c3)OCO4)n2)cc1F`, the “hERG current change (%, negative = inhibition) at 10uM” value came out at 11%. Then `Cc1ccc(C)c(OCC(=O)N2CCN(Cc3ccc4c(c3)OCO4)CC2)c1`, with -23.3%.

Take `Cc1[nH]c2ccccc2c1/C=N/NC(=S)NC(C)C`: the “hERG current change (%, negative = inhibition) at 10uM” value is 12.1%. Then `CN(C)CCCn1c(=O)n(CCc2ccccc2)c(=O)c2c3c(sc21)CCCCC3`, with -70.4%; and `CCC(=O)C1CCCN(C(=O)CCc2nnc(-c3ccc4c(c3)OCO4)o2)C1` (stereo not shown), with -8.82%. Then `COc1ccc(C2=NOC(C)(c3nnc(-c4ccccc4)o3)C2)cc1` (stereo not shown), with -58.3%. For the compound `Cc1ccccc1N1CCN(C2CCCN(C(=O)CCc3c(C)noc3C)C2)CC1` (stereo not shown), the “hERG current change (%, negative = inhibition) at 10uM” value was -46.3%. With `Cc1nc(N2CCN(C(=O)c3ccco3)CC2)c2c3c(sc2n1)CCC3`, the “hERG current change (%, negative = inhibition) at 10uM” value is reported as -54.8%. Turning to `O=C(NCCc1ccccc1F)/C(=C/c1cccnc1)NC(=O)c1ccccc1`, the “hERG current change (%, negative = inhibition) at 10uM” value is given as -52.2%.

On to `COCC(=O)N=Nc1c(O)[nH]c2ccccc12`, for which the “hERG current change (%, negative = inhibition) at 10uM” value is -5.52%. Then `O=C(CSc1ccc([N+](=O)[O-])cn1)Nc1ccccc1N1CCOCC1`, with -19.2%. Then `CC(=O)[C@@H]1[C@@H](C)N(Cc2ccccc2)C(=O)N[C@H]1c1ccccc1`, with 10.4%; and `CCC(C)NCC(=O)Nc1cc(S(=O)(=O)N(CC)c2ccccc2)ccc1Cl` (stereo not shown), with -78.8%; and `O=[N+]([O-])c1cccc(S(=O)(=O)c2ccc(NCCO)c([N+](=O)[O-])c2)c1`, with -51%. Turning to `Cc1ccc(OCCCCN2CCC(C)CC2)cc1.O=C(O)C(=O)O`, the “hERG current change (%, negative = inhibition) at 10uM” value is -23.4%.

In the case of `CCOC(=O)c1sc(NC(=O)c2sc(C)nc2C)nc1C`, the “hERG current change (%, negative = inhibition) at 10uM” value is given as -4.49%. Turning to `COCc1ccc(CN2CCC(C(=O)Nc3cccc(-c4cscn4)c3)CC2)o1`, the “hERG current change (%, negative = inhibition) at 10uM” value turned out to be -18.9%.

As to `N#Cc1cc2c(nc1SCC(=O)Nc1cc(Cl)ccc1Cl)C1CCN2CC1`, the “hERG current change (%, negative = inhibition) at 10uM” value is listed as -51.7%. As to `CC(NC(=O)c1cc(S(=O)(=O)N2CCCC2)ccc1Cl)c1ccccn1` (stereo not shown), the “hERG current change (%, negative = inhibition) at 10uM” value is recorded as 18.1%. Then `CCC(=NCCCN1CCOCC1)c1c(O)n(-c2ccccc2C)c(=O)[nH]c1=O`, with 8.28%; and `O=C(/C=C/c1ccccc1[N+](=O)[O-])N1CCCCC1`, with -2.55%; and `COC(=O)C(NC(=O)CSc1nc(N)cc(=O)[nH]1)c1ccccc1` (stereo not shown), with 18.3%. Then `O=C1O/C(=C\c2ccccc2)c2ccccc21`, with -57.8%. The result for `Cc1c(N=C/C=C2/N(C)c3ccccc3C2(C)C)c(=O)n(-c2ccccc2)n1C` reads -38.1%; that for `CCC(C)(C)NC(=O)CN(Cc1ccc(OC)cc1)C(=O)CCC(=O)Nc1nccs1`, -4.32%; that for `CN1CCc2c(sc(NC(=O)Cc3ccccc3)c2C(N)=O)C1.Cl`, -16.2%. `N#Cc1nc(-c2ccc(OCc3ccccc3)cc2)oc1N1CCOCC1`: the “hERG current change (%, negative = inhibition) at 10uM” value is 10.4%. In the case of `O=c1c2ccccc2nc(-c2ccccc2)n1Cc1ccco1`, the “hERG current change (%, negative = inhibition) at 10uM” value was -30.5%. As to `Cc1[nH][nH]c(=O)c1C(c1ccc(-c2cccc(C(=O)O)c2)o1)c1c(C)[nH][nH]c1=O`, the “hERG current change (%, negative = inhibition) at 10uM” value was determined as 19.2%.

On to `COc1ccc(CNC(=S)NCc2ccc(F)cc2)cc1OC`, for which the “hERG current change (%, negative = inhibition) at 10uM” value was -0.604%. The result for `CCCCNC(=O)CC1NCCNC1=O` (stereo not shown) reads 22%. Then `CCOC(=O)C1(CC2CCCCO2)CCN(C(=O)Nc2ccccc2)CC1` (stereo not shown), with 12%; and `Cc1cccc(NC(=O)[C@@H](CC(C)C)NC(=O)[C@@H]2Cc3ccccc3CN2)c1`, with -40.7%. The result for `Cc1occc1-c1nnc(SCC(=O)Nc2nccs2)n1Cc1ccco1` reads -75.4%; that for `COc1ccc(C(=O)c2c3ccccc3[n+]([O-])n2CCC[NH3+])cc1.O=C([O-])C(F)(F)F`, -28.9%. `Cc1ccc2cc(C3CC(c4ccco4)=NN3S(C)(=O)=O)c(Cl)nc2c1` (stereo not shown): the “hERG current change (%, negative = inhibition) at 10uM” value turned out to be -15%. The result for `COc1cccc(-n2c(CN3CCN(c4ccccc4)CC3)nc3ccc([N+](=O)[O-])cc3c2=O)c1` reads -8.34%; that for `CCN(CC)C(=O)Cn1cc(S(=O)(=O)CC(=O)Nc2ccc(C(N)=O)cc2)c2ccccc21`, 18.2%. Then `O=C(CSc1nncn1-c1cccnc1)Nc1ccccc1C(F)(F)F`, with 4.9%; and `O=C1Cc2ccccc2Sc2ccccc21`, with 1.13%; and `CC1(C)CC(=O)C2=C(C1)N(c1cccnc1)C(N)=C(C#N)C2c1cccs1` (stereo not shown), with -5.86%. For the compound `CC(C)c1ccc(OCC(O)CNC(C)c2ccccc2)cc1.Cl` (stereo not shown), the “hERG current change (%, negative = inhibition) at 10uM” value is -65.3%. Then `CC(=O)c1cc(CN2CCN(Cc3ccccc3)C(CCO)C2)cs1` (stereo not shown), with 2.03%. On to `COc1ccc(NS(=O)(=O)c2ccc(NC(=O)C3CC3)cc2)cc1`, for which the “hERG current change (%, negative = inhibition) at 10uM” value came out at 18.6%. Then `CCN(CC)CCn1c2c(c(SCC(=O)NCc3ccccc3)nc1=O)CCCC2`, with -31.4%; and `Cc1cccc(C(=O)NCC(=O)N2CCC2)c1`, with 2.59%.
